Bioassay records (PubChem)
Shown are actives, neighbours in structure and some others; about 1.7% of the full set was active somewhere.
CCHFV vOTU inh: CCHFV vOTU protease inhibition | AID 651958 | Pep-AMC fluorescence | 370,000 compounds, 0.55% hits | inhibition, % at 11.5 µM; in the data active means inhibition above about 30%
PfHsp40 yeast: restores yeast growth despite PfHsp40 toxicity | S. cerevisiae expressing PfHsp40, growth rescue, ATP luminescence | AID 504582 | 340,000 compounds, 0.68% hits | growth rescue, % at 12.5 µM; in the data active means growth rescue above about 28%, passing the limit was not always enough; inconclusive means no clear call, values can overlap the other calls;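 further: yeast W303a lacking pdr1 and pdr3 grown in galactose medium; growth measured after three days at 30 °C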
RecA splice inh: Mtb RecA intein splicing inhibition | P9WHJ3 | cell-free RecA intein splicing, fluorescence | inhibition, % (no concentration beside the values) | 290,000 compounds, 0.75% hits | AID 2221; in the data active means inhibition above about 30%; inconclusive means no clear call, values can overlap the other calls
Target sequence (P9WHJ3 whole entry, looked up, canonical isoform): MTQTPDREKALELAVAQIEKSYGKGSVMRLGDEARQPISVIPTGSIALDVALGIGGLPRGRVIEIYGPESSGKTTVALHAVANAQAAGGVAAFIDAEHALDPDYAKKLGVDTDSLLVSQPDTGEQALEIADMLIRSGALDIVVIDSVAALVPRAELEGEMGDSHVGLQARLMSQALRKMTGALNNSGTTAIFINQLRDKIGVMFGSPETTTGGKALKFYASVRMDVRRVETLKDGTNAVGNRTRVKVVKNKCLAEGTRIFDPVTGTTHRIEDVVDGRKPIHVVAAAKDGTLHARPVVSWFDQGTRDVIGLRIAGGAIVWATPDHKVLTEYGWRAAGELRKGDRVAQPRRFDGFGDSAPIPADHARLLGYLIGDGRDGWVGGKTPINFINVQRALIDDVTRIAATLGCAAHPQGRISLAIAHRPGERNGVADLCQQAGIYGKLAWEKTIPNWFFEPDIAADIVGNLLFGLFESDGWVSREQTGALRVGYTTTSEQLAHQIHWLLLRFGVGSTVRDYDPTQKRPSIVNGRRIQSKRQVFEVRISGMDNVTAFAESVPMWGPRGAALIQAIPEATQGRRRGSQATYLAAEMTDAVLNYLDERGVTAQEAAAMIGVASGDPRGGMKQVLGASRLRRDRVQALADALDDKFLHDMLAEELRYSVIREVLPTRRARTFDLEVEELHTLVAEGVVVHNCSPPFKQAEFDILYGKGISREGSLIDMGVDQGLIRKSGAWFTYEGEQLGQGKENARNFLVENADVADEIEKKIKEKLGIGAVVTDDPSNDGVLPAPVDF
Mtb bLac sens: beta-lactam sensitization of Mtb H37Rv | 330,000 compounds, 0.27% hits | M. tuberculosis H37Rv growth with meropenem, percent inhibition | inhibition, % at 25 µM;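 further: growth measured after seven days incubation then overnight dye step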
Mtb hypoxia inh: reduces hypoxia-regulated biosensor signal in M. tuberculosis; AID 1159583; 300,000 compounds, 0.1% hits; M. tuberculosis hypoxia-regulated fluorescent reporter, fluorescence; fluorescence inhibition, % (concentration not given with the values); in the data active means fluorescence inhibition mostly above about 23%, no sharp cut-off; inactive means mostly below about 17%
GFP chromo cs: counter-screen: blocks GFP chromophore formation; shares compounds with RecA splice inh; cell-free GFP chromophore formation, fluorescence; EC50, µM; 2,100 compounds, 83% hits; AID 434968
Each line names hits and unclear results; the compound was inactive in the other large screens (follow-up assays come after a bar, where shown). Unless noted, how the calls were made is not given here.

C=CCC(CC(=O)NCCO)C(=O)NC(COC(=O)C(CC=C)Cc1ccc(F)cc1)Cc1c[nH]c2ccccc12 (stereo unspecified)	none (no result: CCHFV vOTU inh, PfHsp40 yeast, RecA splice inh, Mtb bLac sens)
COc1ccc(C2CC(=O)C=C(c3ccc(Br)c4ccccc34)C2)cc1 (stereo unspecified)	none (no result: CCHFV vOTU inh, PfHsp40 yeast, RecA splice inh, Mtb bLac sens)
O=C(Nc1ccc(Cl)cc1)/C(=C/c1cccc(O)c1)c1nc2ccccc2s1	RecA splice inh 46.4 | GFP chromo cs 20.6
O=C(NN=Cc1ccncc1)c1cccc(S(=O)(=O)Nc2ccc(Cl)cc2)c1	none (no result: CCHFV vOTU inh, PfHsp40 yeast, RecA splice inh, Mtb bLac sens)
Cc1nn(Cc2ccccc2)c2c1C(c1ccc(Cl)cc1)C(C#N)=C(N)O2 (stereo unspecified)	RecA splice inh 60 | GFP chromo cs 16
COc1ccccc1C(CCN(Cc1cccs1)C(C)=O)c1ccco1 (stereo unspecified)	none (no result: Mtb hypoxia inh)
O=C(CCl)N1N=C(c2cccs2)CC1c1ccco1 (stereo unspecified)	RecA splice inh 62.6 | GFP chromo cs 31.1
O=C(NC1CCCC1)C(c1ccc(F)cc1)N(Cc1ccc(F)cc1)C(=O)CCl (stereo unspecified)	RecA splice inh 56 | GFP chromo cs 1.8
CCOc1cc(NC2CS(=O)(=O)CC2O)c(OCC)cc1NC(=O)c1ccccc1 (stereo unspecified)	RecA splice inh 59.4 | GFP chromo cs inactive
Cc1cc(Nc2ccccc2)c2c([N+](=O)[O-])ccc(C)c2n1	RecA splice inh 70.7 | GFP chromo cs 11.8
CCOC(=O)c1cc2c(ccn2C)n1Cc1ccccc1Cl	none
Cc1[nH]nc2c1C(Cc1ccccc1)C(C#N)=C(N)O2 (stereo unspecified)	none (no result: Mtb hypoxia inh)
CN1N=C(C(C)(C)C)CC1=O	RecA splice inh 35.6 (no result: Mtb hypoxia inh) | GFP chromo cs 18.6
O=C1C(Cl)=C(N2CCCCCC2)C(=O)N1c1ccc(Br)cc1	none (no result: Mtb bLac sens)
Cc1ccc(C(=O)c2c(C)oc3c2C(=O)C(=O)c2ccccc2-3)cc1	none (no result: CCHFV vOTU inh, Mtb hypoxia inh)
COc1ccc(C=NNc2nncc3ccccc23)cc1	none (no result: CCHFV vOTU inh, PfHsp40 yeast, RecA splice inh, Mtb bLac sens)
COc1ccc(N2C(=O)C(Cl)=C(N3CCOCC3)C2=O)cc1	RecA splice inh 74.2 | GFP chromo cs 8.7
NC(=NOC(=O)c1cc(-c2ccccc2)nc2ccccc12)c1ccccn1	none (no result: CCHFV vOTU inh, PfHsp40 yeast, RecA splice inh, Mtb bLac sens)
O=C1C2C3C=CC(C4CC34)C2C(=O)N1N=Cc1ccc([N+](=O)[O-])o1 (stereo unspecified)	none (no result: CCHFV vOTU inh, PfHsp40 yeast, RecA splice inh, Mtb bLac sens)
CC(C)(C)C1C=C(C(=O)N2CCN(Cc3ccc4c(c3)OCO4)CC2)OC(OCCCCO)C1 (stereo unspecified)	none (no result: CCHFV vOTU inh, PfHsp40 yeast, RecA splice inh, Mtb bLac sens)
CC1C=CCC2C(=O)N(c3ccc(OC(=O)c4ccco4)cc3)C(=O)C12 (stereo unspecified)	none
N#CC(C#N)=NNc1ccc(S(=O)(=O)N2CCCCC2)cc1	RecA splice inh 58.3 | GFP chromo cs 18.5
O=C(CCNc1cccc(F)c1)c1cccc([N+](=O)[O-])c1	RecA splice inh 32 | GFP chromo cs inactive
O=C(Oc1ccc(N2C(=O)CCC2=O)cc1)c1ccco1	RecA splice inh 31 (no result: Mtb hypoxia inh) | GFP chromo cs 0.61
CS(=O)(=O)c1ccc(-n2nnc3ccccc32)c([N+](=O)[O-])c1	none
COc1ccc(N2C(=O)C(Cl)=C(N3CCN(Cc4ccccc4)CC3)C2=O)cc1	RecA splice inh 69.0 (no result: CCHFV vOTU inh, Mtb bLac sens) | GFP chromo cs 7.11
O=C1NC(=O)/C(=C/c2cc3c(cc2Br)OCO3)S1	none
COC(=O)C1=C(c2ccccc2OCc2ccccc2)CC2CCC1N2C(=O)NCCOc1ccccc1 (stereo unspecified)	none (no result: CCHFV vOTU inh, PfHsp40 yeast, RecA splice inh, Mtb bLac sens)
Cc1ccc(N2C(=O)C(Cl)=C(N3CCN(C)CC3)C2=O)c(C)c1	RecA splice inh 81.4 | GFP chromo cs 6.44
CCc1ccc(OCC(=O)N/N=C2\CC(=O)c3ccccc32)cc1	RecA splice inh 53 (no result: CCHFV vOTU inh, Mtb hypoxia inh) | GFP chromo cs 8.8
CC1=NNC(=O)C1C(c1ccccc1)C1C(=O)NN=C1C (stereo unspecified)	RecA splice inh 98.3 (no result: CCHFV vOTU inh, PfHsp40 yeast, Mtb hypoxia inh) | GFP chromo cs 0.406
CCOc1cc(C=NNc2nnc(C)n2N)ccc1O	none (no result: CCHFV vOTU inh, PfHsp40 yeast, RecA splice inh, Mtb bLac sens)
COC(=O)CN1C(c2ccc(Cl)cc2)=Nc2ccc(Cl)cc2C1c1ccccc1 (stereo unspecified)	RecA splice inh 32 | GFP chromo cs inactive
CCCCCCCCN1C(=O)[C@H](CC(=O)NCCCCc2ccccc2)C[C@@]2(C(=O)OCC)CCCC=C12	none (no result: PfHsp40 yeast, RecA splice inh, Mtb bLac sens, Mtb hypoxia inh)
Cc1nn(Cc2ccc(Cl)cc2Cl)c(Cl)c1C=CC(=O)OCC(=O)NCC(F)(F)F	none (no result: CCHFV vOTU inh, PfHsp40 yeast, RecA splice inh, Mtb bLac sens)
S=C(Nc1ccc(Cl)cc1)c1nc2ccccc2s1	none (no result: Mtb bLac sens, Mtb hypoxia inh)
CC(=O)Nc1cc(OC(=O)c2ccco2)cc(OC(=O)c2ccco2)c1	RecA splice inh 54 (no result: Mtb hypoxia inh) | GFP chromo cs 7.4
COc1cc(C=C2C(=O)c3ccccc3C2=O)ccc1O	RecA splice inh 46.0 | GFP chromo cs inactive
COc1cc(C=Nn2cnnc2)ccc1OCc1ccc(C)cc1	none (no result: CCHFV vOTU inh, PfHsp40 yeast, RecA splice inh, Mtb bLac sens)
COc1ccc(OCC(=O)N/N=C2\CCCCc3ccccc32)cc1	none (no result: Mtb hypoxia inh)
CN1CCN(C2=C(Cl)C(=O)N(c3ccc(Cl)cc3)C2=O)CC1	RecA splice inh 33.4 (no result: CCHFV vOTU inh) | GFP chromo cs 0.16
O=C(NN=Cc1ccco1)c1ccc(C(=O)NN=Cc2ccco2)o1	none (no result: CCHFV vOTU inh, PfHsp40 yeast, RecA splice inh, Mtb bLac sens)
CC(=NNC(=O)c1nnn(-c2nonc2N)c1-c1ccccc1)c1ccco1	none (no result: CCHFV vOTU inh, PfHsp40 yeast, RecA splice inh, Mtb bLac sens)
Cc1oc2c(cc(NS(=O)(=O)c3ccc(Cl)cc3)c3ccccc32)c1C(=O)O	none
Cc1cc2c(c(=O)n1Cc1cccnc1)C(c1ccccc1)C(C#N)=C(N)O2 (stereo unspecified)	none
